# Source: PubChem BioAssay (NCATS)
# Inconclusive results are not listed. A call without a number means that no potency is given here. Calls of active or inactive are those of the source. Unless noted, calls follow the shape of the dose curve; as a rule, active = well fitted curve in the direction sought with a large enough effect; inconclusive = small, poorly fitted or top-dose-only effect, or another doubt; inactive = no such curve, though single readings can be large; an effect the other way counts as inactive or inconclusive.
# Assays:
# [1] = target: Glucocorticoid receptor (Homo sapiens) (UniProt P04150); assay: qHTS assay for small molecule antagonists of glucocorticoid receptor signaling (AID 588533; active = well fitted inhibition curve with a large enough effect in the signal ratio, with a control signal flat, not every such curve was filed as active; the % refers to the signal ratio;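 also: cells stimulated with 2 nM dexamethasone as agonist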; also: potency is read from the fitted curve at half-maximal effect)
# Outline: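 Antagonist-mode qHTS: compound titrations added to GRE-bla HeLa cells, then dexamethasone 2 nM final; 18 h, 37 C. CCF4 FRET fluorescence normalized to dexamethasone and DMSO; IC50 from Hill fit.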
# [2] = qHTS assay for small molecule antagonists of peroxisome proliferator-activated receptor delta signaling (AID 588535; active = well fitted inhibition curve with a large enough effect in the signal ratio, with a control signal flat, not every such curve was filed as active; the % refers to the signal ratio;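 as to max response: cells co-treated with a PPAR-delta agonist as stimulator during compound exposure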); conditions: HEK293T PPARd-UAS-bla, beta-lactamase FRET ratio, 18 h; 460 nm channel
# Outline: (§1)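 Titrations were run on PPAR-delta-UAS-bla HEK293T cells in charcoal/dextran-stripped serum, incubated 18 h at 37 C. CCF4 fluorescence (460/530 nm) after 2 h RT; Hill equation yields IC50 and maximal response.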
# [3] = target: Peroxisome proliferator-activated receptor delta (Homo sapiens) (UniProt Q03181); assay: as above
# Outline: as §1
# [4] = target: Peroxisome proliferator-activated receptor gamma (Homo sapiens) (UniProt P37231); assay: qHTS assay for small molecule agonists of peroxisome proliferator-activated receptor gamma signaling (AID 588536; active = well fitted curve in the direction sought with a large enough effect in the signal ratio, with a control signal flat, not every such curve was filed as active; the % refers to the signal ratio)
# Outline: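 Compound treatment: 16 h, 37 C, HEK293 GeneBLAzer cells. Detection: CCF4, 2 h RT. Values: Hill-fit EC50, efficacy as % of 2 uM rosiglitazone.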
# [5] = target: Vitamin D3 receptor (Homo sapiens) (UniProt P11473); assay: qHTS assay for small molecule antagonists of vitamin D receptor signaling (AID 588541; calls by dose curve;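 also: receptor activated by calcitriol during compound treatment; series mostly up to about 77 µM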)
# Outline: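 Antagonist-mode beta-lactamase reporter assay: HEK293T VDR-UAS-bla cells were exposed to titrated compound alongside 1-alpha,25-dihydroxyvitamin D3 at 3 nM final for 16 h. Values were normalized to the 50 nM agonist control and DMSO basal, with IC50 and efficacy from Hill equation fits.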
# [6] = target: Vitamin D3 receptor (Homo sapiens) (UniProt P11473); assay: qHTS assay for small molecule agonists of vitamin D receptor signaling (AID 588543; calls by dose curve)
# Outline: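 β-lactamase reporter, VDR-UAS-bla HEK293T, agonist mode. Cells plated 5 h at 37 °C, compound titration 16 h at 37 °C, CCF4 dye 2 h RT, ratio 460/530 nm. Hill fit → EC50, efficacy vs 50 nM 1α,25-(OH)2D3.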
# [7] = qHTS assay for small molecule agonists of retinoid X receptor alpha signaling (AID 588544; calls by dose curve); conditions: HEK293T RXRa-UAS-bla, beta-lactamase reporter, 18 h; 530 nm emission
# [8] = target: Retinoic acid receptor RXR-alpha (Homo sapiens) (UniProt P19793); assay: as above
# [9] = target: Thyroid hormone receptor beta (Homo sapiens) (UniProt P10828); assay: qHTS assay for small molecule agonists of thyroid hormone receptor beta signaling (AID 588545; calls by dose curve)
# Outline: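 HEK 293 TR-UAS-bla; agonist mode; 18 hrs, 37 C; CCF4, ex 405/em 460 and 530 nm; norm. T3 10 nM = 100%, DMSO = 0%; Hill fit → EC50, efficacy.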
# [10] = qHTS assay for small molecule antagonists of retinoid X receptor alpha signaling (AID 588546; active = well fitted inhibition curve with a large enough effect in the signal ratio, with a control signal flat, not every such curve was filed as active; the % refers to the signal ratio;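 also: cells stimulated with 9-cis-retinoic acid as agonist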); conditions: HEK293T RXRa-UAS-bla, beta-lactamase ratio, antagonist mode; measured here: W530 green channel, cytotoxicity proxy
# Outline: (§2)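 Beta-lactamase reporter inhibition, read as CCF4 fluorescence ratio (ex 405, em 460/530 nm) after 2 h at RT. HEK293T UAS-bla cells, 2500/well, were stimulated with 9-cis-RA at 500 or 100 nM final alongside test compound for 18 h at 37 C.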
# [11] = target: Retinoic acid receptor RXR-alpha (Homo sapiens) (UniProt P19793); assay: as above; conditions: HEK293T RXRa-UAS-bla, beta-lactamase ratio, antagonist mode
# Outline: as §2
# [12] = target: Thyroid hormone receptor beta (Homo sapiens) (UniProt P10828); assay: qHTS assay for small molecule antagonists of thyroid hormone receptor beta signaling (AID 588547; active = well fitted inhibition curve with a large enough effect in the signal ratio, with a control signal flat, not every such curve was filed as active; the % refers to the signal ratio;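 also: cells stimulated with 0.4 nM T3 agonist during compound exposure; series mostly up to about 77 µM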); conditions: TR-UAS-bla HEK293, beta-lactamase ratio, antagonist mode, 18 h
# Outline: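 Inhibition of T3-driven (0.4nM final) beta-lactamase reporter activity was measured over 0.59 nM to 92 uM compound after 18 h at 37 C. The cells were GripTite HEK293 TR-UAS-bla in charcoal/dextran-stripped serum, with CCF4 ratio read-out and IC50 from Hill fits.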
# [13] = target: Luciferin 4-monooxygenase (Photinus pyralis) (UniProt P08659); assay: Biochemical firefly luciferase enzyme assay for NPC (AID 624030);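 also: purified P. pyralis luciferase at 10 nM with luciferin and ATP substrate; series mostly up to about 59 µM; nearly all actives have a fitted effect of over 70% in size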
# Outline: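 Direct inhibition of firefly luciferase enzyme (10 nM final, 50 mM Tris Acetate) assessed by luminescence within 5 minutes. Percent activity scaled between DMSO and PTC124 positive control, with concentration-effect curves classified by fit quality and response.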
# [14] = S16 Schwann cell viability assay (CellTiter-Glo assay) (AID 624031);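 also: native untransfected S16 rat Schwann cells; series mostly up to about 58 µM; nearly all actives have a fitted effect of over 70% in size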
# Outline: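 Counter-screen for cytotoxicity: parental S16 rat Schwann cells lacking the PMP22 reporters, treated 24 h with compound, viability from cellular ATP by CellTiter-Glo luminescence, normalized to DMSO (0%) and no-cell wells.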
# [15] = S16 Schwann cell PMP22 intronic element firefly luciferase assay (AID 624032); also: nearly all actives have a fitted effect of over 30% in size; also: potency is read from the fitted curve at half-maximal effect
# Outline: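 Luciferase reporter of PMP22 intronic-element expression in stably transfected S16 rat Schwann cells, read by ONE-Glo luminescence after 24 h compound exposure at 37 C. Activity scaled between DMSO (0%) and positive-control PTC124; concentration-effect curves quality-classified.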
# [16] = S16 Schwann cell PMP22 intronic element beta-lactamase assay (AID 624044; calls by dose curve; also: nearly all actives have a fitted effect of over 15% in size; also: potency is read from the fitted curve at half-maximal effect)
# Outline: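 Beta-lactamase reporter under a PMP22 intronic regulatory element in stable S16 rat Schwann cells; 24 h compound exposure. 460 nm blue signal normalized between DMSO (0%) and potassium clavulanate, with 535 nm FRET tracking viability; curves classed by r2 and response.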
# [17] = target: Glutaminase kidney isoform, mitochondrial (Homo sapiens) (UniProt O94925); assay: qHTS for Inhibitors of Glutaminase (GLS): LOPAC Validation (AID 624146);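 also: glutamate product detected by oxidase and peroxidase coupled Amplex red fluorescence gain; series mostly up to about 46 µM; nearly all actives have a fitted effect of over 60% in size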
# Outline: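 hKGA; 45 mM KH2PO4 pH 8.2 + 0.02% Tween-20; cpd via pin tool; 1 mM Gln soln; GluOx/HRP/Amplex Red; RT 30 min; fluor. t0 & final.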
# [18] = qHTS of Trypanosoma Brucei Inhibitors: LOPAC Validation (AID 624147)
# Outline: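 Activity of T. brucei pyruvate kinase was followed by Kinase-Glo Plus luminescence after the enzyme reacted 45 min at room temperature with 130 uM ADP (final) and substrate. Test compounds were added before ADP at multiple concentrations.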
# [19] = target: Peroxisome proliferator-activated receptor gamma (Homo sapiens) (UniProt P37231); assay: qHTS assay for small molecule antagonists of peroxisome proliferator-activated receptor gamma signaling (AID 588537; active = well fitted inhibition curve with a large enough effect in the signal ratio, with a control signal flat, not every such curve was filed as active; the % refers to the signal ratio;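 also: reporter cells co-stimulated with 50 nM rosiglitazone agonist during compound treatment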)
# Outline: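 Antagonist-mode β-lactamase reporter screen run as a titration series. HEK293 PPARγ-UAS-bla cells are stimulated with rosiglitazone (50 nM final) for 16 h, then CCF4 is read at 460/530 nm. Data are scaled between DMSO and rosiglitazone and fitted to the Hill equation.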
# [20] = target: Voltage-gated inwardly rectifying potassium channel KCNH2 (Homo sapiens) (UniProt Q12809); assay: qHTS Assay for Small Molecule Inhibitors of the Human hERG Channel Activity (AID 588834);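 also: top concentration of the series differs between compounds; lower thallium flux fluorescence means stronger hERG block; nearly all actives have a fitted effect of over 50% in size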
# Outline: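 Thallium-flux (FluxOR) read-out on FDSS: fluorescence read 10 s before and 2 min after stimulation buffer. hERG-BacMam-transduced U2OS cells, compound exposure about 10 min. AC50 by standard Hill equation.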
# Chain of Retinoic acid receptor RXR-alpha (Homo sapiens) (P19793 whole entry, looked up): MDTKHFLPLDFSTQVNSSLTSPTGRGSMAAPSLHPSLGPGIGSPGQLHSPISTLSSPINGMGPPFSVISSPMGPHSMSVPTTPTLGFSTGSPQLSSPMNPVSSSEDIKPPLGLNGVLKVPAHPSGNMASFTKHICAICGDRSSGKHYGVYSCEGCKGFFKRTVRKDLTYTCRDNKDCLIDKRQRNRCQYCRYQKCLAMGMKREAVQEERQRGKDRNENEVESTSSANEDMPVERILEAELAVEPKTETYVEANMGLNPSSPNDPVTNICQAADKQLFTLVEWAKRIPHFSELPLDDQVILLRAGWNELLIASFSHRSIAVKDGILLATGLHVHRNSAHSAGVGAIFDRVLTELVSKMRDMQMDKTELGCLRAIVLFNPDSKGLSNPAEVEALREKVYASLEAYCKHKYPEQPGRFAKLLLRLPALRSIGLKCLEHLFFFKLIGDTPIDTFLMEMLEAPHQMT
# Chain of Thyroid hormone receptor beta (Homo sapiens) (P10828 whole entry, looked up): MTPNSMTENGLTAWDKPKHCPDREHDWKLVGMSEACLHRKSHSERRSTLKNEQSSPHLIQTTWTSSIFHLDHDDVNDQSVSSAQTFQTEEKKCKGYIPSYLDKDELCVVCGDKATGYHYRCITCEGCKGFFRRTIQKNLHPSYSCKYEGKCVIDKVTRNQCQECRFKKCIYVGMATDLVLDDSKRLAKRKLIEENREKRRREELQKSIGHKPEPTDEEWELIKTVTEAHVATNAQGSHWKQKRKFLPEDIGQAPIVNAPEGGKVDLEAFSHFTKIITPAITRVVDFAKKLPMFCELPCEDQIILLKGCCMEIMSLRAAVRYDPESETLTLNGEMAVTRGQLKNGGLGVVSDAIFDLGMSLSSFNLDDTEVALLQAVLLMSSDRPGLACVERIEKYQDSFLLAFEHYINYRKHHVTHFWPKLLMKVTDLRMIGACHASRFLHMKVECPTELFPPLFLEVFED
# Chain of Vitamin D3 receptor (Homo sapiens) (P11473 whole entry, looked up): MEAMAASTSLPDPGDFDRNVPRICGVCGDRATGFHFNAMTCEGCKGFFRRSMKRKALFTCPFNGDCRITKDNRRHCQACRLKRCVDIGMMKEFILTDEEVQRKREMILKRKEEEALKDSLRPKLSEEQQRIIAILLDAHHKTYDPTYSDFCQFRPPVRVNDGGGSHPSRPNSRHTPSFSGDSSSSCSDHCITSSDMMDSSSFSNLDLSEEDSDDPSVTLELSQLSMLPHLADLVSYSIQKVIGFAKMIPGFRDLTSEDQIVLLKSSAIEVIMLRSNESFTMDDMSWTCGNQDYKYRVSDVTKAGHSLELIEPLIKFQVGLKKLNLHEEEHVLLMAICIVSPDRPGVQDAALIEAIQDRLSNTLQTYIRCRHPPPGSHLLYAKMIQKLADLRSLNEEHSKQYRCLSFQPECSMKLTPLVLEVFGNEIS
# Chain of Luciferin 4-monooxygenase (Photinus pyralis) (P08659 whole entry, looked up): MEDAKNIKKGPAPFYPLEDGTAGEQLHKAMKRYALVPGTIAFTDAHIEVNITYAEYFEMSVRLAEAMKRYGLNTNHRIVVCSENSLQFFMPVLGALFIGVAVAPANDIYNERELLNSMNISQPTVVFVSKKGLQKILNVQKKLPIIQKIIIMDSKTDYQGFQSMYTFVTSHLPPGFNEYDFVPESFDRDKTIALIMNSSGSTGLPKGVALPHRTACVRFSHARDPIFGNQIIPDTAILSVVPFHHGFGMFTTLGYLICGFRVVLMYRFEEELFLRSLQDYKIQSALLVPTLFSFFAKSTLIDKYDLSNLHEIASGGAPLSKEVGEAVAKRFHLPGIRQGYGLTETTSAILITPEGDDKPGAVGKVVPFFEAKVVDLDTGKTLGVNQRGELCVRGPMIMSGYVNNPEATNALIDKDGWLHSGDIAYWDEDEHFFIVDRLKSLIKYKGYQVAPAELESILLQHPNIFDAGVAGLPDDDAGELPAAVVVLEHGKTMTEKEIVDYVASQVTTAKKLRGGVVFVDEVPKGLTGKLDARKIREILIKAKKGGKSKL
# Chain of Glucocorticoid receptor (Homo sapiens) (P04150 whole entry, looked up): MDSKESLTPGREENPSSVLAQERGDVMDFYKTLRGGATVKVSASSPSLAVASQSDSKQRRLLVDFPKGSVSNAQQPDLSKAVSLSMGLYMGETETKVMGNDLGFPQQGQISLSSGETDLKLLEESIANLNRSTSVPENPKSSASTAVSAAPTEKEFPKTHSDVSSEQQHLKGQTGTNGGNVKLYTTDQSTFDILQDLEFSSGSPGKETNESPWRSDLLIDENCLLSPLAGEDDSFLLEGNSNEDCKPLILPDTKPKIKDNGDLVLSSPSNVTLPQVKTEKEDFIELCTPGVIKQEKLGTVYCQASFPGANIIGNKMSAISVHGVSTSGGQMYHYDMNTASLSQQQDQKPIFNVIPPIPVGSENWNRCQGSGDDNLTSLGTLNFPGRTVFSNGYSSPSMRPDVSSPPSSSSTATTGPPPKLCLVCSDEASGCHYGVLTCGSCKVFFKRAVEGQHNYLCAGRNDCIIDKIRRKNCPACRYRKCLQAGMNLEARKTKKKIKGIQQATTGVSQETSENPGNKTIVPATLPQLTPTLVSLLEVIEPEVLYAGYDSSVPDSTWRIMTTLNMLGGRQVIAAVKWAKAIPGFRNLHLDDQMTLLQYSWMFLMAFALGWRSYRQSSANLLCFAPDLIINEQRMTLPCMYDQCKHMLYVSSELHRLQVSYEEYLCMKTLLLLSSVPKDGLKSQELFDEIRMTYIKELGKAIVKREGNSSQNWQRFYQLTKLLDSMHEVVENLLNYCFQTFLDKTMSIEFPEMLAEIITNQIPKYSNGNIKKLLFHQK
# Chain of Peroxisome proliferator-activated receptor gamma (Homo sapiens) (P37231 whole entry, looked up): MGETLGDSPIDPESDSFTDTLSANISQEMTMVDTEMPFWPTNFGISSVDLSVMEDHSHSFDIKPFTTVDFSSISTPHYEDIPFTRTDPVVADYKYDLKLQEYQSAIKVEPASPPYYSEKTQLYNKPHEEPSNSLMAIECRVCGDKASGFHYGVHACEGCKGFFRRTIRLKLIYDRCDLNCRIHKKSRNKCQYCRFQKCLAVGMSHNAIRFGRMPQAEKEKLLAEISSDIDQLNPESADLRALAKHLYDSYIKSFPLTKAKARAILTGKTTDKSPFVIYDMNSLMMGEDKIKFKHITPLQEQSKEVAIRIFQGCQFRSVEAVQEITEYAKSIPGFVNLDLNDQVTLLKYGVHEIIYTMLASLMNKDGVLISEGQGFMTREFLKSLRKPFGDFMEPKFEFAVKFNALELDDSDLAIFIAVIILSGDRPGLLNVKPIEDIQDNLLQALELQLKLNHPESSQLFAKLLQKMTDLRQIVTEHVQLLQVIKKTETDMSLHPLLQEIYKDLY
# Chain of Glutaminase kidney isoform, mitochondrial (Homo sapiens) (O94925 whole entry, looked up, canonical isoform): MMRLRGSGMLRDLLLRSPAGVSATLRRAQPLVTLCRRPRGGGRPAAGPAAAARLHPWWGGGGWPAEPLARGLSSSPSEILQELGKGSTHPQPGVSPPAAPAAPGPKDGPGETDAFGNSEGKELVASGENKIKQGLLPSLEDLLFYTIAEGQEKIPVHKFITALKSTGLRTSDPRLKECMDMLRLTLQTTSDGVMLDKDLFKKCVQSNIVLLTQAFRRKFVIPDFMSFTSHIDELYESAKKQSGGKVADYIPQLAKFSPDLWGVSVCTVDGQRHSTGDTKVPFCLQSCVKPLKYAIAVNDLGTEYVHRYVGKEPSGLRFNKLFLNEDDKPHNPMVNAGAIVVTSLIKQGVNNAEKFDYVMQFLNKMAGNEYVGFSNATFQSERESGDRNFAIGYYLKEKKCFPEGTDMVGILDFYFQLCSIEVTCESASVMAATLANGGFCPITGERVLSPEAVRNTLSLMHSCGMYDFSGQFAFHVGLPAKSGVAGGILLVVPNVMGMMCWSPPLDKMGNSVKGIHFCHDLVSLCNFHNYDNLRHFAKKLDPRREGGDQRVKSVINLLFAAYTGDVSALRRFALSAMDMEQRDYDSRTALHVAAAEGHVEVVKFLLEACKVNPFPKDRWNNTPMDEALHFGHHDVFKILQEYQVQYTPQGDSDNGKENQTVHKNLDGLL
# Chain of Voltage-gated inwardly rectifying potassium channel KCNH2 (Homo sapiens) (Q12809 whole entry, looked up): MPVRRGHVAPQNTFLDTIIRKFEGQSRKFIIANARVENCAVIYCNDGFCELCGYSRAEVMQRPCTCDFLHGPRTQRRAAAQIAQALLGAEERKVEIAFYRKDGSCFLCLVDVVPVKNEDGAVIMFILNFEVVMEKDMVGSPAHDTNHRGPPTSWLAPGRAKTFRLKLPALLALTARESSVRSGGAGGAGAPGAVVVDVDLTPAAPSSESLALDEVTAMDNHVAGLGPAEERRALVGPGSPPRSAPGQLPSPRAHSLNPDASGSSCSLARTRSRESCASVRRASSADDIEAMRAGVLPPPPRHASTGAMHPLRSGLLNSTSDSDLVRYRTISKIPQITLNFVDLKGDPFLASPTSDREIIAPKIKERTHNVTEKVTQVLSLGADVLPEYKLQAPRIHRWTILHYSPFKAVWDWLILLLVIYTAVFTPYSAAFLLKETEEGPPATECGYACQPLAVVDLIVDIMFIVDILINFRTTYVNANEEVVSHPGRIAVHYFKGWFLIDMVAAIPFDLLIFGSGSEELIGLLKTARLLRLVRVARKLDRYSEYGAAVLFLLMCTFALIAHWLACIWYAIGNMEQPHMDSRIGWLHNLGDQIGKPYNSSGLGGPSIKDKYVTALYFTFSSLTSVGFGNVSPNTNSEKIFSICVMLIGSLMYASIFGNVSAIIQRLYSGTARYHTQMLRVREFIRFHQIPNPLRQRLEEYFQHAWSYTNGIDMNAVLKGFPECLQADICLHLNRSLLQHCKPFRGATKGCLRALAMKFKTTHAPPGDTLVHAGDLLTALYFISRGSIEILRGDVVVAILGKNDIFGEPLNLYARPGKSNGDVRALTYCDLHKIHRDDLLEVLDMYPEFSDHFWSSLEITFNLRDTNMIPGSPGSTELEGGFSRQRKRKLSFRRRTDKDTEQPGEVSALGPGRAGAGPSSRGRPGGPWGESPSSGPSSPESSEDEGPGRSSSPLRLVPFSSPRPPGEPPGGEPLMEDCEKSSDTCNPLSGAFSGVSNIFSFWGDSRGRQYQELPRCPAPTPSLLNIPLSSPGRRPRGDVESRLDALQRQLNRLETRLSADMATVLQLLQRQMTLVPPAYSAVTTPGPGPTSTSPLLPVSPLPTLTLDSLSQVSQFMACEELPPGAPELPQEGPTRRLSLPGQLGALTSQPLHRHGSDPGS
smiles,measurement,setting,value
C[C@]12CC[C@@H]3c4ccc(O)cc4CC[C@H]3[C@H]1CC[C@H]2O,Potency,[1],15.8 µM (active)
same,max response,[2],-15.7%
same,outcome,[3],inactive
same,outcome,[4],inactive
same,outcome,[5],inactive
same,outcome,[6],inactive
same,max response,[7],14%
same,outcome,[8],inactive
same,outcome,[9],inactive
same,max response,[10],6.57%
same,max response,[11],-12.2% (inactive)
same,activity change % (negative = inhibition),[12],-1.66% (inactive)
COc1ccc2c(c1OC)C(=O)OC2[C@H]1c2c(cc3c(c2OC)OCO3)CCN1C (stereo partly specified),outcome,[13],inactive
same,outcome,[14],inactive
same,Potency,[15],inactive
same,Potency,[16],inactive
Cc1onc(-c2ccccc2)c1C(=O)N[C@@H]1C(=O)N2[C@@H](C(=O)O)C(C)(C)S[C@@H]12,outcome,[13],inactive
C[C@H]1C[C@H]2[C@@H]3CCC4=CC(=O)C=C[C@]4(C)[C@@H]3C(=O)C[C@]2(C)[C@@]1(O)C(=O)CO,outcome,[13],inactive
OC[C@@H](O)[C@@H](O)[C@H](O)[C@@H](O)CO,outcome,[4],inactive
same,outcome,[5],inactive
same,outcome,[6],inactive
same,max response,[7],-9.11%
same,outcome,[8],inactive
same,outcome,[9],inactive
same,max response,[10],-4.07%
same,max response,[11],-2% (inactive)
same,activity change % (negative = inhibition),[12],1.79% (inactive)
CC(C=CC1=C(C)CCCC1(C)C)=CC=CC(C)=CC(=O)Nc1ccc(O)cc1,outcome,[6],inactive
same,outcome,[9],inactive
O=C1c2c(O)cccc2[C@@H]([C@@H]2O[C@H](CO)[C@@H](O)[C@H](O)[C@H]2O)c2cc(CO)cc(O)c21,outcome,[13],inactive
Nc1ccn(C[C@@H](CO)OCP(=O)(O)O)c(=O)n1,outcome,[13],inactive
OCC(O)C(O)C(O)CO (stereo unspecified),outcome,[13],inactive
same,outcome,[14],inactive
same,Potency,[15],inactive
same,Potency,[16],inactive
CCCCCCCCCCCC(CC1OC(=O)C1CCCCCC)OC(=O)C(CC(C)C)NC=O (stereo unspecified),outcome,[13],inactive
same,Potency,[15],7.21 µM (active)
same,Potency,[16],12.6 µM (active)
C#CCC(Cc1cnc2nc(N)nc(N)c2n1)c1ccc(C(=O)N[C@@H](CCC(=O)O)C(=O)O)cc1 (stereo partly specified),outcome,[13],inactive
CN[C@H](CC(C)C)C(=O)N[C@H]1C(=O)N[C@@H](CC(N)=O)C(=O)N[C@@H]2C(=O)N[C@H]3C(=O)N[C@H](C(=O)N[C@H](C(=O)O)c4cc(O)cc(O)c4-c4cc3ccc4O)[C@H](O)c3ccc(c(Cl)c3)Oc3cc2cc(c3O[C@@H]2O[C@H](CO)[C@@H](O)[C@H](O)[C@@H]2O[C@H]2C[C@](C)(N)[C@H](O)[C@H](C)O2)Oc2ccc(cc2Cl)[C@H]1O,outcome,[17],inactive
same,outcome,[18],inactive
Cc1cc(O)c2c(c1)C(=O)c1cccc(O)c1C2=O,Potency,[1],inactive
same,max response,[2],-38.7%
same,outcome,[3],inactive
same,outcome,[4],inactive
same,outcome,[19],inactive
same,outcome,[5],inactive
same,outcome,[6],inactive
same,max response,[7],0.103%
same,outcome,[8],inactive
same,max response,[10],-3.99%
same,max response,[11],11.5% (inactive)
same,activity change % (negative = inhibition),[12],3.18% (inactive)
same,outcome,[20],inactive
N=c1ccn2c(n1)O[C@H]1[C@@H](O)[C@@H](CO)O[C@H]12,outcome,[20],inactive
O=C1c2cccc(O)c2C(=O)c2c(O)cc(CO)cc21,Potency,[1],inactive
same,outcome,[19],inactive
same,outcome,[5],inactive
same,outcome,[6],inactive
same,max response,[7],11.8%
same,outcome,[8],inactive
same,outcome,[9],inactive
same,max response,[10],-0.0097%
same,max response,[11],15.1% (inactive)
same,activity change % (negative = inhibition),[12],26.1% (inactive)
Nc1nc2c(c(=O)[nH]1)N(C=O)[C@H](CNc1ccc(C(=O)N[C@@H](CCC(=O)O)C(=O)O)cc1)CN2,outcome,[13],inactive
same,outcome,[14],inactive
same,Potency,[15],inactive
same,Potency,[16],inactive
COc1ccc2cc([S+]([O-])Cc3ncc(C)c(OC)c3C)nc2c1,outcome,[17],inactive
same,outcome,[18],inactive
O=c1[nH]c(=O)n([C@H]2C[C@@H](O)[C@@H](CO)O2)cc1C=CBr,outcome,[17],inactive
same,outcome,[18],inactive
O=C(O)C(=O)Nc1cccc(C2=NN=N[N]2)c1,outcome,[13],inactive
COc1ccc([C@@H]2CNC(=O)C2)cc1OC1CCCC1,outcome,[13],inactive
same,outcome,[14],inactive
same,Potency,[16],inactive
N[C@H]1CN(c2c(F)cc3c(=O)c(C(=O)O)cn(C4C[C@@H]4F)c3c2Cl)CC12CC2 (stereo partly specified),outcome,[13],inactive
CC1(C)[C@H](O[C@H]2O[C@H](C(=O)O)[C@@H](O)[C@H](O)[C@H]2O[C@@H]2O[C@H](C(=O)O)[C@@H](O)[C@H](O)[C@H]2O)CC[C@@]2(C)[C@H]1CC[C@]1(C)[C@H]2C(=O)C=C2[C@H]3C[C@@](C)(C(=O)O)CC[C@]3(C)CC[C@]21C,outcome,[13],inactive
CCC(C(=O)O)C1CCC(C)C(C(C)C(O)C(C)C(=O)C(CC)C2OC3(C=CC(O)[C@@]4(CC[C@](C)(C5CC[C@@](O)(CC)C(C)O5)O4)O3)C(C)CC2C)O1 (stereo partly specified),outcome,[13],inactive
COc1cccc2c1C(=O)c1c(O)c3c(c(O)c1C2=O)C[C@@](O)(C(=O)CO)C[C@@H]3O[C@H]1C[C@H](N)[C@H](OC2CCCCO2)[C@H](C)O1 (stereo partly specified),outcome,[14],inactive
same,Potency,[15],inactive
CCCCCCCN(CC)CCCC(O)c1ccc(NS(C)(=O)=O)cc1 (stereo unspecified),outcome,[13],inactive
COC1=C(OC)C(=O)C(CC=C(C)CCC=C(C)CCC=C(C)CCC=C(C)CCC=C(C)CCC=C(C)CCC=C(C)CCC=C(C)CCC=C(C)CCC=C(C)C)=C(C)C1=O,outcome,[13],inactive
Nc1ccn(C2CO[C@H](CO)O2)c(=O)n1 (stereo partly specified),outcome,[13],inactive
CCCCCCCCCCCCCCCC(=O)OC[C@@H](NC(=O)C(Cl)Cl)[C@H](O)c1ccc([N+](=O)[O-])cc1,outcome,[13],inactive
